The supplement of paper PMC6522484
± gives the standard deviation of the averaged measurements.

How the values were obtained:
DLD1 [1] = test: cell viability (CellTiter-Glo) relative to plate median (fraction of plate median); higher = more viable cells; details: 5 µM; treatment time 24 h; reporter: 7TFP
In short: (§1)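 Stable lentiviral TCF/Wnt firefly luciferase reporters (7TFP or TCF4/Wnt) were present in the colorectal cancer cell lines used. These cells received library compounds at a final 5 µM for 24 h, and parallel plates were read for firefly luciferase or CellTiterGlo luminescence. Each well was normalised to the plate median, and the value reported is the mean of two independent replicates.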

HCT116 = test: as above; details: 5 µM; treatment time 24 h; reporter: TCF4/Wnt
In short: as §1

SW480 [2] = test: as above; details: 5 µM; treatment time 24 h; reporter: 7TFP
In short: as §1

DLD1 [3] = test: TCF/Wnt firefly luciferase reporter signal relative to plate median (fraction of plate median); higher = higher Wnt reporter signal; details: 5 µM; treatment time 24 h; reporter: 7TFP
In short: as §1

SW480 [4] = test: as above; details: 5 µM; treatment time 24 h; reporter: 7TFP
In short: as §1

Row | SMILES | cell viability (DLD1 [1]) | cell viability (HCT116) | cell viability (SW480 [2]) | TCF/Wnt firefly luciferase reporter signal (DLD1 [3]) | TCF/Wnt firefly luciferase reporter signal (SW480 [4])
1 | CC(=O)O[C@H]1C(=O)[C@@]2(C)[C@H]([C@H](OC(=O)c3ccccc3)[C@]3(O)C[C@H](OC(=O)[C@H](O)[C@@H](NC(=O)c4ccccc4)c4ccccc4)C(C)=C1C3(C)C)[C@]1(OC(C)=O)CO[C@@H]1C[C@@H]2O | 0.901 ± 0.03 | 0.498 ± 0.016 | 1.11 ± 0.092 | 0.792 ± 0.27 | 0.755 ± 0.23
2 | CC(NCCc1ccc(O)cc1)C(O)c1ccc(O)cc1 (stereo not given) | 0.914 ± 0.1 | 0.929 ± 0.1 | 0.933 ± 0.056 | 0.981 ± 0.07 | 0.913 ± 0.027
3 | C[N+](C)(C)CC(O)CC(=O)[O-] (stereo not given) | 0.976 ± 0.03 | 1.07 ± 0.14 | 0.9395 ± 0.00071 | 1.14 ± 0.014 | 0.902 ± 0.1
4 | CN1CCC(OC(c2ccccc2)c2ccccc2)CC1 | 0.969 ± 0.044 | 1.02 ± 0.014 | 0.979 ± 0.024 | 1.12 ± 0.13 | 1.16 ± 0.092
5 | COc1ccc(-c2cc(=O)c3c(OC(C)=O)cc(OC(C)=O)cc3o2)cc1 | 1.04 ± 0.064 | 1.07 ± 0.13 | 1.17 ± 0.057 | 1.09 | 1.21 ± 0.092
6 | CN(Cc1cc(Br)cc(Br)c1N)C1CCCCC1 | 0.975 ± 0.036 | 1.04 ± 0.035 | 0.905 ± 0.052 | 0.8435 ± 0.0035 | 0.867 ± 0.022
7 | NNC(=O)c1ccncc1 | 0.952 ± 0.018 | 0.959 ± 0.049 | 0.984 ± 0.051 | 0.8925 ± 0.00071 | 1.03 ± 0.028
8 | CC(=O)Oc1c(-c2ccccc2)oc2c(CC=C(C)C)c3c(c(OC(C)=O)c2c1=O)C=CC(C)(C)O3 | 1.05 ± 0.057 | 1.11 ± 0.11 | 1.02 ± 0.028 | 0.855 ± 0.044 | 0.972 ± 0.036
9 | CC1(C)S[C@@H]2[C@H](NC(=O)[C@H](N)c3ccccc3)C(=O)N2[C@H]1C(=O)O | 0.963 ± 0.0099 | 1.14 ± 0.13 | 0.969 ± 0.1 | 1 ± 0.083 | 0.917 ± 0.027
10 | CN1Cc2c(N)cccc2C(c2ccccc2)C1 (stereo not given) | 1.05 ± 0.014 | 1.15 ± 0.021 | 1.03 ± 0.05 | 1.02 ± 0.14 | 1.04 ± 0.014
11 | CN1[C@@H]2CC[C@H]1C[C@@H](OC(c1ccccc1)c1ccccc1)C2 | 1.03 ± 0.014 | 1.12 ± 0.014 | 1.05 ± 0.05 | 0.929 ± 0.16 | 0.982 ± 0.12
12 | COC(=O)[C@H](c1ccccc1Cl)N1CCc2sccc2C1 | 1.045 ± 0.0071 | 0.921 ± 0.02 | 1.07 ± 0.028 | 0.853 ± 0.041 | 0.906 ± 0.016
13 | CC(C)NCC(O)c1ccc(O)c(O)c1 (stereo not given) | 0.963 ± 0.11 | 1.04 ± 0.074 | 0.999 ± 0.016 | 1.02 ± 0.08 | 1.1 ± 0.042
14 | C=CCCCCCCCCC(=O)O | 1.03 ± 0.072 | 1.08 ± 0.13 | 1 ± 0.022 | 1.01 ± 0.025 | 1 ± 0.037
15 | O=C(O)c1ccccc1OP(=O)(O)O | 0.9465 ± 0.0035 | 0.9665 ± 0.0092 | 0.911 ± 0.028 | 0.939 ± 0.042 | 0.932 ± 0.04
